Results filed as inconclusive are left out. Entries that show only a call come without a potency. Activity calls are given as the source filed them. Calls come from the whole dose curve; as a rule, active = well fitted cell-killing curve with a large enough effect; inconclusive = small, poorly fitted or top-dose-only effect, or effect the other way; inactive = no such curve, though single readings can be large or run the other way. Numbered stars: 1 amine (or outer) side, 2 acyl side, 3 side chain; on linkers, the order of the positions; unused ones are H or OH. Bridge positions count the residues as written; N and C are the ends. Square brackets hold non-standard residues; d marks the D form. Peptide text beside a SMILES is read from it. I, II: the chains in the order shown. Actinocin(9to1) = Cc1c2oc3c(C)ccc(C(=O)[*:1])c3nc-2c(C(=O)[*:2])c(N)c1=O; NMeV = CN[C@H](C(=O)O)C(C)C; Sar = CNCC(=O)O
Assay: qHTS of pediatric cancer cell lines to identify multiple opportunities for drug repurposing: Confirmatory screen for LAN-5 cells (AID 1347113); note: nearly all actives have a fitted effect of over 65% in size
Settings: LAN-5 neuroblastoma cell viability; series mostly up to 45.9 µM
From the text: Drug repurposing or repositioning has been offered as a strategy for drug development in oncology programs. This approach has special potential for childhood cancers and other rare or orphan diseases, where the expected return on new drug development has been a disincentive to pharmaceuticals.
In this project we exploit the poly-pharmacology of drugs to discover new indications via phenotypic screening of a panel of 19 well-characterized cell lines derived from solid tumors seen in children and adolescents. The goal is to identify approved drugs with previously unrecognized anticancer properties that has the potential to reveal new mechanisms and biological processes involved in carcinogenesis or drug resistance. We employed a titration-based paradigm (quantitative high-throughput screening or qHTS), where all compounds were tested at multiple concentrations for their effect on cell viability. Concentration-response curves (CRCs) were derived directly from the primary screen, and both potency and efficacy values were used to identify compounds with robust bioactivity profiles. We screened the NIH Chemical Genomics Center (NCGC) Pharmaceutical Collection (NPC) and Mechanism Interrogation Plate (MIPE) small molecule collections of approved and investigational compounds against these cell lines; and measured metabolically active cells after 48 hours of compound treatment as a proxy for cell viability.
Assay Submitter: Nathalia J. Martinez, National Center for Advancing Translational Sciences, National Institutes of Health, Rockville, MD, USA; email: natalia.martinez@nih.gov
[1] Shen, M et al. Quantitative high-throughput phenotypic screening of pediatric cancer cell lines identifies multiple opportunities for drug repurposing. Oncotarget 2017 Dec 19;9(4):4758-4772. PMID 29435139.
The cells were obtained from University of North Carolina (UNC), Pediatric Preclinical Testing Program (PPT), and Coriell Institute (CI).
qHTS cell viability assay:
Cells were assayed in growth media at a density of 500-1,000 cells/well. Five microliters of cells were dispensed into 1,536-well, white, solid-bottom, TC-treated plates (Greiner Bio One) using a multidrop dispenser and incubated at 37 degrees C, 5% CO2, under a humidified atmosphere for 5 hours. Twenty-three nanoliters of compounds and controls (neutral control DMSO or positive control bortezomib at final concentration of 2.3 µM) were subsequently transferred by Kalypsys pintool. For primary screens, the MIPE collection was tested at 11-point dilutions (final concentrations range from 0.78 nM to 46 µM) and the NPC collection at 8-point dilutions (final concentrations range from 0.59 nM to 46 µM). Compounds tested in follow-up screens were assayed at 11-point dilutions. Cells were incubated for 48 hours, followed by addition of 3 µL of CellTiter-Glo (Promega). After a 15 min incubation at room temperature, samples were analyzed for luminescence intensity using a ViewLux High-throughput CCD imager equipped with clear filters.
Potency is the fitted concentration of half-maximal effect.

Compound | Potency
CCCCC(=O)O[C@]1(C(=O)CO)CC[C@H]2[C@@H]3CCC4=CC(=O)CC[C@]4(C)[C@H]3[C@@H](O)C[C@@]21C | inactive
COCc1c(C(C)C)nc(C(C)C)c(/C=C/[C@@H](O)C[C@@H](O)CC(=O)O)c1-c1ccc(F)cc1 | 13.1 µM (active)
CCCCCCC[N+](CC)(CC)CCCCc1ccc(Cl)cc1 | 8.27 µM (active)
CCC(C(=O)OCCN(CC)CC)c1ccccc1 (stereo not given) | inactive
COc1cccc2c1C(=O)c1c(O)c3c(c(O)c1C2=O)C[C@@](O)(C(=O)CO)C[C@@H]3O[C@H]1C[C@H](N)[C@H](O)[C@H](C)O1 | 1.04 µM (active)
CC(=O)OCC(=O)[C@@]12N=C(C)O[C@@H]1C[C@H]1[C@@H]3CCC4=CC(=O)C=C[C@]4(C)[C@H]3[C@@H](O)C[C@@]12C | 1.47 µM (active)
CCCCC(CC)CN=C(N)NC(N)=NCCCCCCN=C(N)NC(N)=NCC(CC)CCCC (stereo not given) | 7.37 µM (active)
CC(=O)OCC(=O)[C@@]12OC(C)(C)O[C@@H]1C[C@H]1[C@@H]3C[C@H](F)C4=CC(=O)C=C[C@]4(C)[C@@]3(F)[C@@H](O)C[C@@]12C | inactive
CC(=O)O[C@]1(C(C)=O)CC[C@H]2[C@@H]3C[C@H](C)C4=CC(=O)CC[C@]4(C)[C@H]3CC[C@@]21C | inactive
NC(=O)CC[C@@H]1NC(=O)[C@H](Cc2ccccc2)NC(=O)[C@H](Cc2ccc(O)cc2)NC(=O)CCSSC[C@@H](C(=O)N2CCC[C@H]2C(=O)N[C@@H](CCCN=C(N)N)C(=O)NCC(N)=O)NC(=O)[C@H](CC(N)=O)NC1=O | inactive
CC(=O)[C@H]1CC[C@H]2[C@@H]3C[C@H](C)C4=CC(=O)CC[C@]4(C)[C@H]3[C@@H](O)C[C@]12C | inactive
Cc1c2oc3c(C)ccc(C(=O)N[C@@H]4C(=O)N[C@H](C(C)C)C(=O)N5CCC[C@H]5C(=O)N(C)CC(=O)N(C)[C@@H](C(C)C)C(=O)O[C@@H]4C)c3nc-2c(C(=O)N[C@@H]2C(=O)N[C@H](C(C)C)C(=O)N3CCC[C@H]3C(=O)N(C)CC(=O)N(C)[C@@H](C(C)C)C(=O)O[C@@H]2C)c(N)c1=O (I: T[dV]P[Sar][NMeV] / II: T[dV]P[Sar][NMeV]; ester I:1-I:C, II:1-II:C; linker I:N-II:N via Actinocin(9to1)) | 0.0023 µM (active)
C[C@]12C=CC(=O)C=C1[C@@H](F)C[C@@H]1[C@@H]2[C@@H](O)C[C@@]2(C)[C@H]1CC[C@]2(O)C(=O)CO | inactive
COc1cc(C=C2CCC/C(=C\c3ccc(O)c(OC)c3)C2=O)ccc1O | 5.85 µM (active)
CN(C)C(=S)SC(=S)N(C)C | 3.69 µM (active)
OC[C@H]1O[C@@H](n2cnc3c(=S)nc[nH]c32)[C@H](O)[C@@H]1O | 1.17 µM (active)
C[n+]1c2cc(N)ccc2cc2ccc(N)cc21 (tested in a mixture with another compound) | 3.29 µM (active)
C=C1C[C@H]2[C@@H]3C=C(C)C4=CC(=O)CC[C@]4(C)[C@H]3CC[C@]2(C)[C@@]1(OC(C)=O)C(C)=O | inactive
C[C@H]1C[C@H]2[C@@H]3CCC4=CC(=O)C=C[C@]4(C)[C@@]3(Cl)[C@@H](O)C[C@]2(C)[C@@]1(O)C(=O)CO | inactive
CC(=O)OCC(=O)[C@@]1(OC(C)=O)[C@@H](C)C[C@H]2[C@@H]3C[C@H](F)C4=CC(=O)C=C[C@]4(C)[C@@]3(F)[C@@H](O)C[C@@]21C | inactive
C[C@@H]1C[C@H]2[C@@H]3CCC4=CC(=O)C=C[C@]4(C)[C@@]3(F)[C@@H](O)C[C@]2(C)[C@H]1C(=O)CO | inactive
C[C@@H]1CN(CCCn2c3ccccc3c3ccccc32)C[C@H](C)N1 | 32.9 µM (active)
C[C@]12CCC(=O)C=C1CC[C@H]1[C@@H]3CC[C@](O)(C(=O)CO)[C@@]3(C)C[C@H](O)[C@@]12F | inactive
CC(=O)Oc1ccc(C(c2ccc(OC(C)=O)cc2)c2ccccn2)cc1 | inactive
CC1(C)O[C@@H]2C[C@H]3[C@@H]4C[C@H](F)C5=CC(=O)CC[C@]5(C)[C@H]4[C@@H](O)C[C@]3(C)[C@]2(C(=O)CO)O1 | inactive
